Bioassay records from PubChem BioAssay.
HPGD inh = HPGD (human) dehydrogenase inhibition; purified HPGD, NADH fluorescence kinetic, PGE2 substrate; Potency, µM, for the others: at the top dose activity change, negative = inhibition, hits mostly inhibitors; 4.3% of 150,000 active; AID 894; active = well fitted inhibition curve with a large enough effect, not every such curve was filed as active; inconclusive = small, poorly fitted or top-dose-only effect, or another doubt; inactive = no such curve, though single readings can be large or run the other way
Target sequence (P15428 whole entry, looked up): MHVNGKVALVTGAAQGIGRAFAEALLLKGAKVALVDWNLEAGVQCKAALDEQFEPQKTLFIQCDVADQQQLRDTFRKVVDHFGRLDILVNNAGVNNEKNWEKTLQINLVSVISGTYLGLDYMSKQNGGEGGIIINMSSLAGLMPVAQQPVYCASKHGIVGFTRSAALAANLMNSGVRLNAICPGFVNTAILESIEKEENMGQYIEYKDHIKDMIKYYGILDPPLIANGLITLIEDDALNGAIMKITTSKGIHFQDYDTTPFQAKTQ
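20 nM HPGD preincubated 15 min at room temperature with compound in 50 mM Tris-HCl pH 8, 0.01% Tween 20. Started with 1 mM NAD+ and 30 uM prostaglandin E2; NADH fluorescence (360/450 nm) read 5 times over 30-s intervals, last minus first.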
ALDH1A1 block = blocks purified human ALDH1A1 activity; Potency, µM (doses to about 75.3 µM), without a hit: at the top dose activity, negative = inhibition, most hits filed as inhibitors; 7.3% of 220,000 active; Purified ALDH1A1, NADH fluorescence, propionaldehyde substrate; P00352; active = well fitted inhibition curve with a large enough effect, not every such curve was filed as active; inconclusive = small, poorly fitted or top-dose-only effect, or another doubt; inactive = no such curve, though single readings can be large or run the other way;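 note: plate controls were no enzyme wells and a reference inhibitor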
Target sequence (P00352 whole entry, looked up): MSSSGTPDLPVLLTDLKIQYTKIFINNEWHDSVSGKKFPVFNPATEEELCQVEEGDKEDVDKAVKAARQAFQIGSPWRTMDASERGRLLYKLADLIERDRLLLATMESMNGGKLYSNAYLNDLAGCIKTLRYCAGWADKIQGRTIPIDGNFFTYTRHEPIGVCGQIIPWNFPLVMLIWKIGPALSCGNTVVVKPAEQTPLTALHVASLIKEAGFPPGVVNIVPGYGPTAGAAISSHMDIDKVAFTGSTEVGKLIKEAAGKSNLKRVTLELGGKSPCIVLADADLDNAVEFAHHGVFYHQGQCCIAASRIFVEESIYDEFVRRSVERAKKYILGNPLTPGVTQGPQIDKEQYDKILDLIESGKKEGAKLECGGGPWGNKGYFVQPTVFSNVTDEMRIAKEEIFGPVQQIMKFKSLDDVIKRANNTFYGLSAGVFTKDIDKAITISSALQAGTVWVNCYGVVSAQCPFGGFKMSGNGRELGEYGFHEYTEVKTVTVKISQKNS
Luc counter = blocks Kinase-Glo luciferase, a counter-screen artifact; Kinase-Glo luciferase, ATP luminescence, 8 min; 0.28% of 200,000 active; Q27757; Potency, µM (doses to about 38.3 µM), inactives show at the top dose activity change, negative = inhibition, most hits filed as inhibitors; AID 1379; note: nearly all actives have a fitted effect of over 60% in size
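Light output from Kinase-Glo luciferase with luciferin and 10 uM ATP in 50 mM imidazole pH 7.2, KCl, MgCl2, Tween 20, BSA; compound pin-delivered, 8-min ambient incubation, then luminescence read.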
IMPase Li cell = IMPase inhibition in cells with lithium potentiation | CHO-M1 cells, IP1 TR-FRET (IP-One), carbachol + lithium | Potency, µM (doses to about 59.4 µM), for the others: top-dose activity, negative = IMPase inhibition, hits mostly inhibitors | 0.35% of 210,000 active;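 note: IP1 builds up when IMPase is blocked and the TR-FRET signal falls; plate controls were basal vehicle for no effect and high inhibitor control for full effect; nearly all actives have a fitted effect of over 50% in size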
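Test compounds were applied to CHO-M1 cells previously cultured for 16–30 h at 2000 per well. A small lithium amount accompanied them; after 30 min at 37C, IP1 was quantified by TR-FRET.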
Lamin A splicing = LMNA splicing modulation | HeLa LMNA splicing GFP/RFP minigene ratio, 48 h | Potency, µM (highest dose often 46.1 µM), inactives show at the highest dose ratio change, negative = inhibition, hits mostly inhibitors | 0.01% of 200,000 active | AID 1487; active = well fitted inhibition curve with a large enough effect in the signal ratio, with a control signal flat, not every such curve was filed as active; inconclusive = small, poorly fitted or top-dose-only effect, or effect the other way, or a change in a side signal; the % refers to the signal ratio
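S3 HeLa cells stably expressing lamin A-EGFP splicing minigene plus DsRed2, 600 cells/well, 48 h compound exposure at 37C. Laser-scanning cytometry; analysed as GFP (500-530 nm)/RFP (575-640 nm) total intensity ratio; 0.5% DMSO vehicle.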
Starred values were filed as active, the others as inactive; ! = not confirmed by another sample; [ ] = remark or other dose. An excerpt weighted towards active compounds, which were near 9% of everything screened. Unless noted, calls come from the whole dose curve; as a rule, active = well fitted curve in the direction sought with a large enough effect; inconclusive = small, poorly fitted or top-dose-only effect, or another doubt; inactive = no such curve, though single readings can be large; an effect the other way counts as inactive or inconclusive. Unless noted, % is set by controls: 0 for no effect and ±100 for the full control effect; potency is the fitted concentration of half-maximal effect.

Results for Cc1ccc(OCC(=O)Nc2cccc(C)n2)c(C)c1 ?
HPGD inh: -8.4%; ALDH1A1 block: 1.8%; Luc counter: -12.6%; IMPase Li cell: 23.6%[38.3 µM]; Lamin A splicing: 1.1%

What do the screens show for `Nc1ncnc2c1c(I)cn2C1OC(CO)C(O)C1O` (centres undefined)?
HPGD inh: -7.7%; ALDH1A1 block: 8.91µM*!; Luc counter: -4.7%; IMPase Li cell: -6.7%; Lamin A splicing: inconclusive

What do the screens show for `O=C(Nc1ccc(NC(=O)c2ccccn2)cc1)C(=O)Nc1ccc2c(c1)OCCO2`?
ALDH1A1 block: inconclusive; Luc counter: 1.1%; IMPase Li cell: 0.0%; Lamin A splicing: inconclusive

Results for CCN(CC)CCNC(=O)c1ccc(NC(=O)c2ccc(Cl)c(S(=O)(=O)Nc3ccccc3OC)c2)cc1 ?
HPGD inh: -6.9%; ALDH1A1 block: -1.6%; Luc counter: -0.4%; IMPase Li cell: 24.3%[38.3 µM]; Lamin A splicing: 5.9%

What do the screens show for `CCOC(=O)NN1C(=O)c2ccccc2NC1c1ccc(OC)cc1OC` (centres undefined)?
ALDH1A1 block: inconclusive; Luc counter: -0.4%; IMPase Li cell: -9.6%

Results for O=C(Oc1ccc(C(=S)N2CCCCC2)cc1)c1ccccc1F ?
ALDH1A1 block: 8.91µM*; Luc counter: -0.7%; IMPase Li cell: 1.6%

Results for C=CC1=C2C=C(C3CC3)N(c3ccc(OC)cc3)C=C2C(=O)C(C)(OC(=O)c2ccco2)C1=O (centres undefined) ?
HPGD inh: -7.7%; ALDH1A1 block: 10.3%[13.5 µM]; Luc counter: -0.4%[7.66 µM]; IMPase Li cell: 3.8%; Lamin A splicing: -11.5%[9.22 µM]

How did Cc1ccc2nc(N3CCN(c4ccccc4)CC3)c(C=O)c(=O)n2c1 do in these assays?
ALDH1A1 block: -14.4%; Luc counter: -1.4%; IMPase Li cell: 5.9%

How did N#CC1=C2SCN(Cc3ccco3)CN2C(=O)CC1c1cccc2ccccc12 (centres undefined) do in these assays?
HPGD inh: inconclusive; ALDH1A1 block: inconclusive; Luc counter: -1.7%; IMPase Li cell: -1.7%[38.3 µM]; Lamin A splicing: 9.7%

Results for CN(C)/C=N/c1sc2c(c1C#N)CC(C)(C)NC2(C)C ?
HPGD inh: -6.6%; ALDH1A1 block: 7.3%; Luc counter: -2.5%; IMPase Li cell: -4.5%; Lamin A splicing: -8.2%

What do the screens show for `Clc1ccc(/C=C/c2nc3ccccc3[nH]2)cc1`?
HPGD inh: inconclusive; ALDH1A1 block: inconclusive; Luc counter: 12.6µM*; IMPase Li cell: -17.1%[38.3 µM]; Lamin A splicing: inconclusive

What do the screens show for `COc1cccc(/C=C2\SC(=S)N(N3CCOCC3)C2=O)c1OC`?
HPGD inh: -8.9%; ALDH1A1 block: 14.1µM*; Luc counter: 1.2%; IMPase Li cell: 3.7%; Lamin A splicing: 4.8%

What do the screens show for `CSc1cccc(NCc2ccc([N+](=O)[O-])cc2)c1`?
ALDH1A1 block: 35.5µM*; Luc counter: -6.1%; IMPase Li cell: 11.1%; Lamin A splicing: 4.3%[46 µM]

How did O=C(Nc1nc2c(s1)CCCC2)Oc1ccccc1 do in these assays?
HPGD inh: -13.0%; ALDH1A1 block: -13.1%; Luc counter: 0.5%; IMPase Li cell: 11.8%[38.3 µM]; Lamin A splicing: 4.5%

Results for Cc1csc(SCC(=O)c2ccc(S(=O)(=O)N3CCOCC3)cc2)n1 ?
HPGD inh: -11.4%; ALDH1A1 block: inconclusive; Luc counter: -0.7%; IMPase Li cell: 2.3%[38.3 µM]; Lamin A splicing: 5.1%

Results for N#Cc1ccc(CN2CC[C@@]3(CCCN(C(=O)c4ccco4)C3)C2)cc1 ?
HPGD inh: -3.4%; ALDH1A1 block: 14.1µM*; Luc counter: -1.4%; IMPase Li cell: 20.0%

Results for O=C(O)CN1C(=O)c2ccc(Oc3cccc4c3C(=O)N(CC(=O)O)C4=O)cc2C1=O ?
HPGD inh: -7.3%; ALDH1A1 block: -0.4%; Luc counter: -1.8%; IMPase Li cell: 16.0%[38.3 µM]; Lamin A splicing: -2.9%

Results for C[C@]12C[C@@](C)(C=C1/C=C/c1ccc(F)cc1)C(=O)C[C@H]2c1ccc(F)cc1 ?
HPGD inh: -4.6%; ALDH1A1 block: 2.9%; Luc counter: -4.5%; IMPase Li cell: -1.8%

How did Cc1ccc(C(=O)Oc2csc(=S)n2C(=O)c2ccc(C)cc2)cc1 do in these assays?
HPGD inh: 5.01µM*; ALDH1A1 block: 3.55µM*; Luc counter: 1.2%; IMPase Li cell: 35.4%[38.3 µM]; Lamin A splicing: -3.9%

What do the screens show for `Cn1c(SCc2cccc(F)c2)nc2c([nH]c3ccccc32)c1=O`?
Lamin A splicing: -4.2%[46 µM]

Results for Cn1[nH]c(CSc2ccc(Cl)cc2)cc1=O ?
ALDH1A1 block: 1.78µM*; Luc counter: 0.6%; IMPase Li cell: 4.1%; Lamin A splicing: 6.9%[46 µM]

How did O=C(CCl)N(c1ccccc1)c1ccccc1 do in these assays?
ALDH1A1 block: 0.0447µM*; Luc counter: 6.6%; IMPase Li cell: 5.9%

How did COc1cc(/C=N\n2nnnc2N)ccc1OCc1ccc(F)cc1 do in these assays?
HPGD inh: inconclusive; ALDH1A1 block: inconclusive; Luc counter: -1.3%; IMPase Li cell: -1.6%[38.3 µM]; Lamin A splicing: inconclusive

What do the screens show for `O=C(CCSc1ccc(Cl)cc1)NN=C1CCCCCC1`?
ALDH1A1 block: 11.2µM*; Luc counter: 15.7%; IMPase Li cell: 9.7%

Results for CC1(C)Cc2nc3oc4c(=O)n(CC(=O)Nc5ccccc5)cnc4c3cc2CO1 ?
HPGD inh: -9.1%; ALDH1A1 block: inconclusive; Luc counter: -0.9%; IMPase Li cell: -6.1%; Lamin A splicing: -21.0%

What do the screens show for `Cc1cccc(NC(=O)c2sc3nc4c(c(-c5cccs5)c3c2N)CN(C)CC4)c1`?
HPGD inh: -16.7%; ALDH1A1 block: 14.1µM*; Luc counter: 5.0%; IMPase Li cell: 3.7%[38.3 µM]; Lamin A splicing: 13.7%

What do the screens show for `Cc1ccc(-c2n[nH]c(=O)c3ccccc23)cc1S(=O)(=O)NCCO`?
HPGD inh: 14.1µM*; ALDH1A1 block: 6.9%; Luc counter: -3.6%; IMPase Li cell: 18.4%[38.3 µM]; Lamin A splicing: -21.7%

What do the screens show for `CC(CSc1nnnn1-c1ccccc1)Cn1c(N2CCN(C)CC2)nc2c1c(=O)[nH]c(=O)n2C` (centres undefined)?
ALDH1A1 block: 20µM*; Luc counter: 2.0%; IMPase Li cell: 2.9%; Lamin A splicing: inconclusive

Results for C=C(C)C(O)/C=C/c1ccccc1OC (centres undefined) ?
ALDH1A1 block: 16.1%[13.5 µM]

How did O=C1CS/C(=N/N=C2CCCC2)N1 do in these assays?
ALDH1A1 block: -3.7%; Luc counter: 14.0%; IMPase Li cell: -1.8%

How did C=CCNC(=S)N1CCN(Cc2ccccc2)CC1 do in these assays?
ALDH1A1 block: 14.1µM*; Luc counter: -2.1%; IMPase Li cell: 3.5%; Lamin A splicing: 3.6%[46 µM]

Results for CN(C)/N=C/c1cc([N+](=O)[O-])ccc1O ?
ALDH1A1 block: -0.7%; Luc counter: 1.6%; IMPase Li cell: 7.3%; Lamin A splicing: inconclusive

How did COc1ccc(N2C(=O)C(=O)/C(=C(/O)c3ccc(C)cc3)C2c2cccnc2)cc1 (centres undefined) do in these assays?
HPGD inh: -14.8%; ALDH1A1 block: 7.94µM*; Luc counter: -3.0%; IMPase Li cell: inconclusive; Lamin A splicing: -10.6%
